# According to the supplement of paper PMC8728848:
# The full list was thinned out, with the strongest signals kept by preference.
# B1: DrGRIFIN (Danio rerio), Q6DGJ1 (protein)
# chain: MTLRFEASCPDGLCPGWSVILKGETPPEASKFEINFLCDRDDRVAFHFNPRFTESDIICNSYMANRWGQEERCNHFPLGVEEPFQIEIYSDNDHFHVYIDKAKVMQYKHRVEDLKTITKLQVVNDVKISSLEITKKLFY
# What was measured:
# Assay in all cases: glycan array binding signal (z-score within array); higher = stronger binding
# Settings in all cases: glycan notation: IUPAC condensed, linker removed
# [1] = biological target: Fuc(a1-2)[Gal(a1-3)]Gal(b1-3)GlcNAc
# Outline: (§1)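 The Consortium for Functional Glycomics database supplied 3228 glycan arrays, of which those lacking an available protein sequence were dropped. The binding signal, a within-array Z-score, was averaged across arrays of the same protein sequence and across linkers. Negative scores can be read as non-binding.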
# [2] = biological target: Fuc(a1-2)[Gal(a1-3)]Gal(b1-3)GlcNAc(b1-2)Man(a1-3)[Fuc(a1-2)[Gal(a1-3)]Gal(b1-3)GlcNAc(b1-2)Man(a1-6)]Man(b1-4)GlcNAc(b1-4)GlcNAc
# Outline: as §1
# [3] = biological target: Fuc(a1-2)[Gal(a1-3)]Gal(b1-3)GlcNAc(b1-3)GalNAc
# Outline: as §1
# [4] = biological target: Fuc(a1-2)[Gal(a1-3)]Gal(b1-3)GlcNAc(b1-6)GalNAc
# Outline: as §1
# [5] = biological target: Fuc(a1-2)[Gal(a1-3)]Gal(b1-4)Glc
# Outline: as §1
# [6] = biological target: Fuc(a1-2)[Gal(a1-3)]Gal(b1-4)GlcNAc
# Outline: as §1
# [7] = biological target: Fuc(a1-2)[Gal(a1-3)]Gal(b1-4)GlcNAc(b1-2)Man
# Outline: as §1
# [8] = biological target: Fuc(a1-2)[Gal(a1-3)]Gal(b1-4)GlcNAc(b1-2)Man(a1-3)[Fuc(a1-2)[Gal(a1-3)]Gal(b1-4)GlcNAc(b1-2)Man(a1-6)]Man(b1-4)GlcNAc(b1-4)GlcNAc
# Outline: as §1
# [9] = biological target: Fuc(a1-2)[Gal(a1-3)]Gal(b1-4)GlcNAc(b1-2)Man(a1-3)[Fuc(a1-2)[Gal(a1-3)]Gal(b1-4)GlcNAc(b1-2)Man(a1-6)]Man(b1-4)GlcNAc(b1-4)[Fuc(a1-6)]GlcNAc
# Outline: as §1
# [10] = biological target: Fuc(a1-2)[Gal(a1-3)]Gal(b1-4)GlcNAc(b1-3)GalNAc
# Outline: as §1
# [11] = biological target: Fuc(a1-2)[Gal(a1-3)]Gal(b1-4)GlcNAc(b1-3)[Fuc(a1-2)[Gal(a1-3)]Gal(b1-4)GlcNAc(b1-6)]GalNAc
# Outline: as §1
# [12] = biological target: Fuc(a1-2)[Gal(a1-3)]Gal(b1-4)[Fuc(a1-3)]GlcNAc(b1-3)GalNAc
# Outline: as §1
# [13] = biological target: Fuc(a1-2)[GalNAc(a1-3)]Gal(b1-4)GlcNAc(b1-6)GalNAc
# Outline: as §1
# [14] = biological target: Fuc(a1-3)[Gal(b1-4)]GlcNAc(b1-6)[Gal(b1-3)GlcNAc(b1-3)]Gal(b1-4)Glc
# Outline: as §1
# [15] = biological target: Gal(b1-3)GlcNAc(b1-2)Man(a1-3)[Gal(b1-3)GlcNAc(b1-2)Man(a1-6)]Man(b1-4)GlcNAc(b1-4)[Fuc(a1-6)]GlcNAc
# Outline: as §1
# [16] = biological target: Gal(b1-3)GlcNAc(b1-3)Gal(b1-4)GlcNAc(b1-3)Gal(b1-4)GlcNAc(b1-2)[Gal(b1-3)GlcNAc(b1-3)Gal(b1-4)GlcNAc(b1-3)Gal(b1-4)GlcNAc(b1-6)]Man(a1-6)[Gal(b1-3)GlcNAc(b1-3)Gal(b1-4)GlcNAc(b1-3)Gal(b1-4)GlcNAc(b1-2)Man(a1-3)]Man(b1-4)GlcNAc(b1-4)[Fuc(a1-6)]GlcNAc
# Outline: as §1
# [17] = biological target: Gal(b1-3)[Fuc(a1-4)]GlcNAc
# Outline: as §1
# [18] = biological target: Gal(b1-4)Glc
# Outline: as §1
# [19] = biological target: Gal(b1-4)Glc6S
# Outline: as §1
# [20] = biological target: Gal(b1-4)GlcNAc(a1-6)Gal(b1-4)GlcNAc
# Outline: as §1
# [21] = biological target: Gal(b1-4)GlcNAc(b1-2)Man(a1-6)[GlcNAc(b1-2)Man(a1-3)]Man(b1-4)GlcNAc(b1-4)GlcNAc
# Outline: as §1
# [22] = biological target: Gal(b1-4)GlcNAc(b1-3)Gal(b1-4)GlcNAc(b1-2)[Gal(b1-4)GlcNAc(b1-3)Gal(b1-4)GlcNAc(b1-6)]Man(a1-6)[Gal(b1-4)GlcNAc(b1-3)Gal(b1-4)GlcNAc(b1-2)Man(a1-3)]Man(b1-4)GlcNAc(b1-4)GlcNAc
# Outline: as §1
# [23] = biological target: Gal3S6S(b1-4)GlcNAc
# Outline: as §1
# [24] = biological target: Gal3S6S(b1-4)GlcNAc6S
# Outline: as §1
# [25] = biological target: Gal6S(b1-4)GlcNAc
# Outline: as §1
# [26] = biological target: GalNAc(b1-3)Gal(a1-4)Gal(b1-4)GlcNAc(b1-3)Gal(b1-4)Glc
# Outline: as §1
# [27] = biological target: GalNAc(b1-3)GlcNAc
# Outline: as §1
# [28] = biological target: GalNAc(b1-4)GlcNAc(b1-2)Man
# Outline: as §1
# [29] = biological target: GalNAc3S(b1-4)GlcNAc
# Outline: as §1
# [30] = biological target: GlcNAc(a1-4)Gal(b1-4)GalNAc
# Outline: as §1
# [31] = biological target: GlcNAc(b1-3)Gal(b1-4)GlcNAc(b1-2)Man(a1-3)[GlcNAc(b1-3)Gal(b1-4)GlcNAc(b1-2)Man(a1-6)]Man(b1-4)GlcNAc(b1-4)GlcNAc
# Outline: as §1
# [32] = biological target: GlcNAc(b1-3)Gal(b1-4)GlcNAc(b1-3)Gal(b1-4)GlcNAc(b1-3)Gal(b1-4)GlcNAc(b1-2)[GlcNAc(b1-3)Gal(b1-4)GlcNAc(b1-3)Gal(b1-4)GlcNAc(b1-3)Gal(b1-4)GlcNAc(b1-6)]Man(a1-6)[GlcNAc(b1-3)Gal(b1-4)GlcNAc(b1-3)Gal(b1-4)GlcNAc(b1-3)Gal(b1-4)GlcNAc(b1-2)Man(a1-3)]Man(b1-4)GlcNAc(b1-4)[Fuc(a1-6)]GlcNAc
# Outline: as §1
# [33] = biological target: GlcNAc(b1-4)Gal(b1-4)GlcNAc
# Outline: as §1
# [34] = biological target: Man(a1-2)Man(a1-6)[Man(a1-3)]Man(a1-6)[Man(a1-2)Man(a1-2)Man(a1-3)]Man
# Outline: as §1
# [35] = biological target: Man(a1-3)[Man(a1-6)]Man(a1-6)[Man(a1-2)Man(a1-3)]Man(b1-4)GlcNAc(b1-4)GlcNAc
# Outline: as §1
# [36] = biological target: Neu5Ac(a2-3)Gal(b1-3)GlcNAc(b1-3)Gal(b1-3)GlcNAc
# Outline: as §1
# [37] = biological target: Neu5Ac(a2-3)Gal(b1-3)GlcNAc(b1-3)GalNAc
# Outline: as §1
# [38] = biological target: Neu5Ac(a2-3)Gal(b1-4)GlcNAc(b1-2)Man(a1-3)[Neu5Ac(a2-3)Gal(b1-4)GlcNAc(b1-2)Man(a1-6)]Man(b1-4)GlcNAc(b1-4)GlcNAc
# Outline: as §1
# [39] = biological target: Neu5Ac(a2-3)Gal6S(b1-4)GlcNAc
# Outline: as §1
# [40] = biological target: Neu5Ac(a2-6)Gal(b1-4)GlcNAc(b1-2)Man(a1-3)[Neu5Ac(a2-6)Gal(b1-4)GlcNAc(b1-2)Man(a1-6)]Man(b1-4)GlcNAc(b1-4)GlcNAc
# Outline: as §1
# [41] = biological target: Neu5Ac(a2-6)Gal(b1-4)GlcNAc(b1-2)Man(a1-6)[Gal(b1-4)GlcNAc(b1-2)Man(a1-3)]Man(b1-4)GlcNAc(b1-4)GlcNAc
# Outline: as §1
# [42] = biological target: Neu5Ac(a2-6)Gal(b1-4)GlcNAc(b1-2)[Neu5Ac(a2-6)Gal(b1-4)GlcNAc(b1-4)]Man(a1-3)[GlcNAc(b1-4)][Neu5Ac(a2-6)Gal(b1-4)GlcNAc(b1-2)[Neu5Ac(a2-6)Gal(b1-4)GlcNAc(b1-6)]Man(a1-6)]Man(b1-4)GlcNAc(b1-4)GlcNAc
# Outline: as §1
# [43] = biological target: Neu5Ac(a2-6)Gal(b1-4)GlcNAc(b1-3)GalNAc
# Outline: as §1
# [44] = biological target: Neu5Ac(a2-8)Neu5Ac
# Outline: as §1
# [45] = biological target: Neu5Ac(a2-8)Neu5Ac(a2-3)[GalNAc(b1-4)]Gal(b1-4)Glc
# Outline: as §1
# [46] = biological target: Neu5Gc(a2-6)GalNAc
# Outline: as §1
binder,measurement,setting,value
B1,glycan array binding signal (z-score),[1],5.95
same,glycan array binding signal (z-score),[2],10.6
same,glycan array binding signal (z-score),[3],5.36
same,glycan array binding signal (z-score),[4],6.96
same,glycan array binding signal (z-score),[5],6.1
same,glycan array binding signal (z-score),[6],6.44
same,glycan array binding signal (z-score),[7],9.46
same,glycan array binding signal (z-score),[8],4.9
same,glycan array binding signal (z-score),[9],5.59
same,glycan array binding signal (z-score),[10],4.81
same,glycan array binding signal (z-score),[11],6.36
same,glycan array binding signal (z-score),[12],-0.062
same,glycan array binding signal (z-score),[13],-0.23
same,glycan array binding signal (z-score),[14],-0.109
same,glycan array binding signal (z-score),[15],-0.135
same,glycan array binding signal (z-score),[16],-0.107
same,glycan array binding signal (z-score),[17],-0.187
same,glycan array binding signal (z-score),[18],-0.191
same,glycan array binding signal (z-score),[19],-0.201
same,glycan array binding signal (z-score),[20],-0.172
same,glycan array binding signal (z-score),[21],-0.071
same,glycan array binding signal (z-score),[22],-0.039
same,glycan array binding signal (z-score),[23],-0.193
same,glycan array binding signal (z-score),[24],-0.097
same,glycan array binding signal (z-score),[25],-0.181
same,glycan array binding signal (z-score),[26],-0.12
same,glycan array binding signal (z-score),[27],-0.192
same,glycan array binding signal (z-score),[28],-0.129
same,glycan array binding signal (z-score),[29],-0.052
same,glycan array binding signal (z-score),[30],-0.154
same,glycan array binding signal (z-score),[31],-0.132
same,glycan array binding signal (z-score),[32],-0.163
same,glycan array binding signal (z-score),[33],-0.166
same,glycan array binding signal (z-score),[34],-0.123
same,glycan array binding signal (z-score),[35],-0.189
same,glycan array binding signal (z-score),[36],-0.131
same,glycan array binding signal (z-score),[37],-0.117
same,glycan array binding signal (z-score),[38],-0.141
same,glycan array binding signal (z-score),[39],-0.179
same,glycan array binding signal (z-score),[40],-0.171
same,glycan array binding signal (z-score),[41],-0.195
same,glycan array binding signal (z-score),[42],-0.026
same,glycan array binding signal (z-score),[43],-0.217
same,glycan array binding signal (z-score),[44],-0.131
same,glycan array binding signal (z-score),[45],-0.146
same,glycan array binding signal (z-score),[46],-0.148
